Data from PubChem BioAssay (NCATS).
Results filed as inconclusive are left out. Where a call stands in place of a potency, no number is given. Values without a mark were called inactive. Calls of active or inactive are those of the source. The call rests on the fitted dose curve; in most records, active means well fitted inhibition curve with a large enough effect; inconclusive means small, poorly fitted or top-dose-only effect; inactive means no such curve, though single readings can be large or run the other way.

Test system: Zika virus NS2B-NS3 protease (unlinked complex)
Assay: Primary screen GU Rhodamine qHTS for Zika virus inhibitors: Unlinked NS2B-NS3 protease assay (AID 1347159); further: nearly all actives have a fitted effect of over 60% in size
Conditions: Recombinant ZIKV NS2B-NS3 protease, Rhodamine110 substrate fluorescence; series mostly up to 107 µM
Procedure, shortened: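 In dose–response format, inhibition of unlinked protease (25 nM) was measured with 1.5 microM bis-peptide Rhodamine110 substrate. Aprotinin served as the intraplate control.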
Potency means the concentration at half of the fitted maximal effect.

Q: COc1cc(/C=C/CO)cc(OC)c1O[C@@H]1O[C@H](CO[C@@H]2O[C@H](CO)[C@@H](O)[C@H](O)[C@H]2O)[C@@H](O)[C@H](O)[C@H]1O was tested. Which Potency did it give?
A: The Potency was “inactive”.

Q: C/C=C(\C)C(=O)O[C@H]1[C@@H](O[C@]2(COC(=O)CC(C)C)O[C@H](COC(=O)C(C)CC)[C@@H](OC(C)=O)[C@@H]2O)O[C@H](COC(C)=O)[C@@H](O)[C@@H]1O (some centres undefined) was tested. Which Potency did it give?
A: Its Potency is “inactive”.

Q: Which Potency does the source give for C[C@@H]1C(=O)OC[C@H]2C(C(=O)O)=C[C@@H]3CC(C)(C)C[C@]312 here?
A: Its Potency is “inactive”.

Q: COC1CC(OC2CCC3(C)C(=CCC4C3C(OC(C)=O)C(OC(=O)/C=C/c3ccccc3)C3(C)C(C(C)O)CCC43O)C2)OC(C)C1OC1CC(OC)C(OC2OC(C)C(OC3OC(CO)C(O)C(O)C3O)C(OC)C2O)C(C)O1 (centres undefined) was tested. Which activity change, negative = inhibition did it give?
A: Its activity change, negative = inhibition is 0.295% [at 19.1 µM].

Q: Which Potency does the source give for CC(C)CC1NC(=O)C(C)NC(=O)C(CC(C)C)OC(=O)CCCNC1=O (centres undefined) here?
A: Its Potency is “inactive”.

Q: How did the Potency turn out when CC1=C(C)C(=O)OC(C(C)C2CCC3C4CC=C5CC(OC6OC(COC7OC(CO)C(O)C(O)C7O)C(O)C(O)C6O)CC(O)C5(C)C4CCC23C)C1 (centres undefined) was run?
A: Its Potency is “inactive”.

Q: For CC(C)[C@@H]1C(=O)N(S(C)(=O)=O)[C@@H]2CCN(C(=O)/C=C/CN3CCCCC3)[C@H]21, which Potency is on record?
A: Its Potency is “inactive”.

Q: How did the Potency turn out when COc1ccc(C2=N[C@@H](c3ccc(Cl)cc3)[C@@H](c3ccc(Cl)cc3)N2C(=O)N2CCNC(=O)C2)c(OC(C)C)c1 was run?
A: Its Potency is “inactive”.

Q: OC1CCC(Nc2ncc3nc(Nc4c(F)cc(F)cc4F)n([C@H]4CCOC4)c3n2)CC1 (some centres undefined) was tested. Which Potency did it give?
A: The Potency was “inactive”.

Q: How did the Potency turn out when Cc1nc2sc(C(=O)NCc3ccncc3)c(N)c2c(C)c1Cl was run?
A: The Potency was “inactive”.

Q: CC(=O)c1ccc2c(c1)C(O)C(C(C)(C)O)O2 (centres undefined) was tested. Which Potency did it give?
A: Its Potency is “inactive”.

Q: CC1CCN(C(=O)CC#N)CC1N(C)c1ncnc2[nH]ccc12 (centres undefined) was tested. Which Potency did it give?
A: Its Potency is “inactive”.

Q: How did the Potency turn out when COc1cc2ncnc(Nc3cccc(O)c3)c2cc1OC was run?
A: Its Potency is “inactive”.

Q: C=C[C@H]1[C@H](O[C@@H]2O[C@H](CO)[C@@H](O)[C@H](O)[C@H]2O)OC=C(C(=O)OC)[C@H]1CC(=O)O was tested. Which Potency did it give?
A: Its Potency is “inactive”.

Q: For COc1cc(OC)cc(C(=O)Nc2ccc(Cl)c(-c3nc4ccc(N(C)C)cc4[nH]3)c2)c1, which Potency is on record?
A: The Potency was “inactive”.

Q: How did the Potency turn out when O=C(O)c1cccc(S(=O)(=O)N2CCc3ccccc3C2)c1 was run?
A: Its Potency is “inactive”.

Q: CC1(O)CCCC2(C)C1CCC13CC(CO)C(CCC12)C3 (centres undefined) was tested. Which Potency did it give?
A: The Potency was “inactive”.

Q: With CCOc1ccc(S(=O)(=O)n2c(C)nc3ccccc32)cc1 as the molecule, how does the Potency read?
A: The Potency was “inactive”.

Q: Which Potency does the source give for O=C1OCc2cc3cccc(O[C@@H]4O[C@H](CO)[C@@H](O)[C@H](O)[C@H]4O)c3c(O)c21 here?
A: The Potency was “inactive”.

Q: With CC1OC2OC(=O)C3(C)CC4=C(CO)C5=C(CC(=O)C4(C)C(C1=O)C23)C(C)(C)OC(=O)C5 (centres undefined) as the molecule, how does the Potency read?
A: The Potency was “inactive”.

Q: NCCCNc1ccc(Nc2nccc(Nc3cc(C4CC4)[nH]n3)n2)cc1 was tested. Which Potency did it give?
A: The Potency was “inactive”.

Q: For COCC1OC(OC(C)(C)C2CCC3(C)C=C(C4CCC5C4(C)CC(O)C4OC(C(C)(C)OC6OC(CO)C(O)C(O)C6NC(C)=O)CCC45C)CCC3O2)C(NC(C)=O)C(O)C1O (centres undefined), which Potency is on record?
A: Its Potency is “inactive”.

Q: How did the Potency turn out when CN(C)CCCCC(=O)Nc1ccc(NC(=S)NC(=O)c2ccc(C(C)(C)C)cc2)cc1 was run?
A: Its Potency is “inactive”.

Q: For C=C1C(=O)O[C@@H]2[C@H]1CCC(C)=C1CCC(=O)O[C@]12C, which Potency is on record?
A: The Potency was “inactive”.

Q: With CC1=CC(=O)CC(C)(C)[C@@]1(O)CC[C@@H](C)O[C@@H]1O[C@H](CO)[C@@H](O)[C@H](O)[C@H]1O as the molecule, how does the Potency read?
A: The Potency was “inactive”.

Q: How did the Potency turn out when CC(C)CN(C[C@@H](O)[C@H](Cc1ccccc1)NC(=O)O[C@@H]1CO[C@H]2OCC[C@H]21)S(=O)(=O)c1ccc(N)cc1 was run?
A: Its Potency is “inactive”.

Q: For COc1c(Nc2ncc(Cl)c(N[C@H]3[C@@H](C(N)=O)[C@@H]4C=C[C@H]3C4)n2)ccc2c1CC[C@@H](N1CCOCC1)CC2, which Potency is on record?
A: The Potency was “inactive”.

Q: With CC(C)(F)C[C@@H](N[C@@H](c1ccc(-c2ccc(S(C)(=O)=O)cc2)cc1)C(F)(F)F)C(=O)NC1(C#N)CC1 as the molecule, how does the Potency read?
A: Its Potency is “inactive”.

Q: How did the activity change, negative = inhibition turn out when C/C=C(\C)C(=O)O[C@@H]1CC2[C@@H](CC=C3C[C@@H](O[C@H]4C[C@H](OC)[C@H](O[C@H]5C[C@H](OC)[C@H](O[C@@H]6O[C@H](C)[C@@H](O[C@H]7C[C@H](OC)[C@H](O[C@@H]8O[C@H](CO)[C@@H](O)[C@H](O)[C@H]8O)[C@@H](C)O7)[C@H](OC)[C@H]6O)[C@@H](C)O5)[C@@H](C)O4)CC[C@@]32C)[C@@]2(O)CC[C@H](C(C)=O)[C@@]12C (some centres undefined) was run?
A: The activity change, negative = inhibition was 8.5% [at 19.1 µM].

Q: Which Potency does the source give for O=C(c1cn(Cc2cncn2Cc2ccc(Br)cc2)cc1-c1cccc2ccccc12)N1CCOCC1 here?
A: The Potency was “inactive”.

Q: How did the Potency turn out when C/C(=C\CCC1(C)C2CCC(C2)C1(C)O)C(=O)O (centres undefined) was run?
A: Its Potency is 22.4 µM (active).

Q: With CNC(=O)c1ccccc1Nc1nc(Nc2ccc3c(c2OC)CCCC(N2CCN(CCO)CC2)C3)ncc1Cl (centres undefined) as the molecule, how does the Potency read?
A: Its Potency is “inactive”.

Q: Cc1[nH]nc(C(F)(F)F)c1Cc1sc2c(c1C(=O)N1C[C@](C)(O)CO1)c(=O)n(C)c(=O)n2C(C)C was tested. Which Potency did it give?
A: The Potency was “inactive”.

Q: With COc1ccc(-c2cnc(-c3cccc4c3-c3ccccc3C4=O)o2)cc1 as the molecule, how does the Potency read?
A: Its Potency is “inactive”.

Q: For COc1c2cc(c(O)c1OC)-c1cc(ccc1O)CCC(O)CCCC2 (centres undefined), which Potency is on record?
A: The Potency was “inactive”.

Q: OC[C@H]1O[C@@H](Oc2cc(O)c3c(c2)O[C@@H](c2ccc(O)cc2)[C@H](O)C3)[C@H](O)[C@@H](O)[C@@H]1O was tested. Which Potency did it give?
A: The Potency was “inactive”.

Q: For COc1cc2c(cc1OC)[C@@H]1[C@H](O)[C@@H](OC)C=C3CCN(C2)[C@H]31, which Potency is on record?
A: Its Potency is “inactive”.

Q: With CC(=O)NC1C(OC(C)(C)C2CCC3(C)C=C(C4CCC5C4(C)CC(O)C4OC(C(C)(C)O)CCC45C)CCC3O2)OC(CO)C(O)C1O (centres undefined) as the molecule, how does the Potency read?
A: Its Potency is “inactive”.

Q: How did the Potency turn out when C[C@@H]1COCCN1c1cc(C2(S(C)(=O)=O)CC2)nc(-c2cccc3[nH]ccc23)n1 was run?
A: Its Potency is “inactive”.
